± gives the standard deviation of the averaged measurements.
system: SUM149; test: percent difference in area under dose-response curve of relative cell number, RPMI vs HPLM; higher = drug relatively more effective in HPLM than RPMI (negative = less effective in HPLM); details: treatment time: 72 h; dose range: 10-point, 1 nM to 20 µM; media compared: RPMI vs HPLM

Compared with `S=c1[nH]cnc2nc[nH]c12` [Mercaptopurine], `O=c1[nH]cc(F)c(=O)[nH]1` [5_Fluorouracil] is higher in “percent difference in area under dose-response curve” value (shortened to “percent difference in area”): -43.4% for the first, 0.782% for the second.

First: CCOC(=O)c1cnc2ccc(-c3cncc(NS(=O)(=O)c4ccccc4)c3)cn12
Second: CCCS(=O)(=O)Nc1ccc(F)c(C(=O)c2c[nH]c3ncc(-c4ccc(Cl)cc4)cc23)c1F [Vemurafenib]
The “percent difference in area” value of the first is lower: -8.07% for the first, 6.44% for the second.

Compared with `CC(/C=C/C(=O)NO)=C\[C@@H](C)C(=O)c1ccc(N(C)C)cc1` [Trichostatin_A], `CC(C)=CCC1=C(O)C(=O)c2ccccc2C1=O` [Lapachol] is higher in “percent difference in area” value: -9.24% for the first, 10.9% for the second.

Compared with `CCN(CCCOc1ccc2c(Nc3cc(CC(=O)Nc4cccc(F)c4)[nH]n3)ncnc2c1)CCOP(=O)(O)O` [Barasertib], `C#Cc1cccc(Nc2ncnc3cc(OCCOC)c(OCCOC)cc23)c1` [Erlotinib_HCl] is higher in “percent difference in area” value: -20.6% for the first, -0.149% for the second.

Going from `CC(=O)OC[C@H]1O[C@@H]([S-])[C@H](OC(C)=O)[C@@H](OC(C)=O)[C@@H]1OC(C)=O.CCP(CC)CC.[Au+]` [Auranofin] to `CCC(C)(C)C(=O)O[C@H]1C[C@@H](C)C=C2C=C[C@H](C)[C@H](CC[C@@H]3C[C@@H](O)CC(=O)O3)[C@H]21` [Simvastatin], the “percent difference in area” value falls from -10.3% to -12.1%.

First: CC1(C)C(N(O)C(=O)Nc2ccc(Cl)cc2)N(c2ccc(Cl)cc2)C(=O)N1CC(=O)NN=CC=Cc1ccc([N+](=O)[O-])o1 (centres undefined) [Eeyarestatin_I]
Second: N#CCNC(=O)c1ccc(-c2ccnc(Nc3ccc(N4CCOCC4)cc3)n2)cc1
The “percent difference in area” value of the first is lower: -5.38% for the first, 7.22% for the second.

Going from `Cn1c(=O)c(F)c(Nc2ccc(I)cc2F)c2c(=O)n(C[C@@H](O)CO)cnc21` to `CNC(=O)c1cc(Oc2ccc(NC(=O)Nc3ccc(Cl)c(C(F)(F)F)c3)c(F)c2)ccn1` [Regorafenib], the “percent difference in area” value rises from -12.9% to -5.08%.

Compared with `Cc1ccc(NC(=O)c2ccc(CN3CCN(C)CC3)cc2)cc1Nc1nc(-c2cccnc2)cs1` [Masitinib], `CCN1CCN(Cc2ccc(-c3cc4c(N[C@H](C)c5ccccc5)ncnc4[nH]3)cc2)CC1` is higher in “percent difference in area” value: -3.29% for the first, -3.13% for the second.

Going from `O=C(O[C@@H]1Cc2c(O)cc(O)cc2O[C@@H]1c1cc(O)c(O)c(O)c1)c1cc(O)c(O)c(O)c1` [_Epigallocatechin_gallate] to `CN1CC[C@H](c2c(O)cc(O)c3c(=O)cc(-c4ccccc4Cl)oc23)[C@H](O)C1` [Flavopiridol], the “percent difference in area” value falls from 3.46% to -2.56%.

Compared with `Nc1ncn([C@@H]2O[C@H](CO)[C@@H](O)[C@H]2O)c(=O)n1` [Azacitidine], `Cc1ccc([C@@H]2O[C@H](CO)[C@@H](O)[C@H](O)[C@H]2O)cc1Cc1ccc(-c2ccc(F)cc2)s1` [Canagliflozin] is higher in “percent difference in area” value: -13.8% for the first, -4.56% for the second.

First: COc1cc2ncnc(Nc3ccc(F)c(Cl)c3)c2cc1NC(=O)/C=C/CN1CCCCC1 [Dacomitinib]
Second: COc1cc2ncnc(Nc3ccc(F)c(Cl)c3)c2cc1OCCCN1CCOCC1 [Gefitinib]
The “percent difference in area” value of the first is lower: -9.71% for the first, -2.1% for the second.

Compared with `Cc1ccc(S(=O)(=O)/C=C/C#N)cc1`, `CCc1nc(N)nc(N)c1-c1ccc(Cl)cc1` [Pyrimethamine] is higher in “percent difference in area” value: 0.814% for the first, 33.6% for the second.

Compared with `CCN(CC)CCNC(=O)c1c(C)[nH]c(/C=C2\C(=O)Nc3ccc(F)cc32)c1C` [Sunitinib_Malate], `CC[C@@H]1C(=O)N(C)c2cnc(Nc3ccc(C(=O)N[C@H]4CC[C@H](N5CCN(CC6CC6)CC5)CC4)cc3OC)nc2N1C(C)C` is lower in “percent difference in area” value: 3.02% for the first, -16.8% for the second.

First: C=CC(=O)Nc1cccc(Nc2nc(Nc3ccc(NC4CN(CCF)C4)cc3OC)ncc2C(F)(F)F)c1
Second: COc1cc2nccc(Oc3ccc(NC(=O)NC4CC4)c(Cl)c3)c2cc1C(N)=O
The “percent difference in area” value of the first is higher: 10.4% for the first, 5.17% for the second.

First: CCc1c2c(nc3ccc(OC(=O)N4CCC(N5CCCCC5)CC4)cc13)-c1cc3c(c(=O)n1C2)COC(=O)[C@]3(O)CC [Irinotecan_HCl_Trihydrate]
Second: CC1(COc2ccc3c(c2)ncn3-c2ccc3cccc(N4CCC(N)CC4)c3n2)COC1 [Crenolanib]
The “percent difference in area” value of the first is higher: -10.1% for the first, -11.6% for the second.

Going from `Cc1cnc(NC(=O)Nc2cc(Br)c(C)cc2OC[C@@H]2CNCCO2)cn1` to `Cc1nc(N)sc1-c1ccnc(Nc2ccc(N3CCOCC3)cc2)n1`, the “percent difference in area” value rises from 1.27% to 11%.

Compared with `CC[n+]1c(-c2ccccc2)c2cc(N)ccc2c2ccc(N)cc21` [Ethidium_Bromide], `CCN(CC)C(=S)SSC(=S)N(CC)CC` [Disulfiram] is lower in “percent difference in area” value: -18.5% for the first, -27.1 ± 6.8% for the second.

From the supplement of paper PMC11383364
